Pf growth 48h: Primary qHTS for delayed death inhibitors of the malarial parasite plastid, 48 hour incubation | P. falciparum luciferase growth in erythrocytes, 48 h | Potency, µM (highest dose often 28.7 µM), without a hit: at the top dose activity change, negative = inhibition, most hits filed as inhibitors | actives 5.9% (n = 310,000) | AID 504832, 2011
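Luciferase-expressing P. falciparum in infected erythrocytes (2% hematocrit, 0.1% parasitemia final) in RPMI 1640/0.5% Albumax were exposed to compound for 48 hours at 37 C, 5% CO2; growth read as luminescence.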
Vaccinia mCherry: qHTS for Stage-Specific Inhibitors of Vaccinia Orthopoxvirus: mCherry Reporter Primary qHTS; Vaccinia virus mCherry reporter infection, fluorescence; AID 720579, 2013; actives 0.63% (n = 310,000); Potency, µM (highest dose often 36.5 µM), without a hit: top-dose activity change, negative = inhibition, usual class: inhibitors; calls by dose curve; tested in A549 cells; also: nearly all actives have a fitted effect of over 35% in size
VACV Venus inh: qHTS for Stage-Specific Inhibitors of Vaccinia Orthopoxvirus: Venus Reporter Primary qHTS; Vaccinia virus Venus reporter expression, fluorescence; Potency, µM (top dose mostly 36.5 µM), for inactives: at the top dose activity change, negative = inhibition, hits mostly inhibitors; actives 0.46% (n = 330,000); AID 720580, 2013; calls by dose curve; tested in A549 cells; also: nearly all actives have a fitted effect of over 30% in size
Pf growth 96h: Primary qHTS for delayed death inhibitors of the malarial parasite plastid, 96 hour incubation; P. falciparum luciferase reporter growth, 96 h; Potency, µM (doses to about 28.7 µM), for inactives: at the highest dose activity change, negative = inhibition, hits mostly inhibitors; actives 6.9% (n = 320,000)
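Luminescence readout: decreased luciferase signal marks inhibited growth of reporter-expressing P. falciparum in infected red cells (2% hematocrit, 0.05% parasitemia final), exposed to compound two generations (96 h, 37 C, 5% CO2).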
AMA1 RON2 block: qHTS for Inhibitors of AMA1-RON; Towards Development of Antimalarial Drug Lead: Primary Screen; AlphaScreen AMA1-biotinylated RON2 peptide binding; Potency, µM (doses to about 58.2 µM), for inactives: top-dose activity change, negative = inhibition, most hits filed as inhibitors; Plasmodium falciparum AMA1 (3D7) - RON2 peptide interaction; actives 0.2% (n = 360,000);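 also: 0% = vehicle wells and -100% = peptide control; nearly all actives have a fitted effect of over 45% in size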
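AMA1 (3D7) with his tag at 25 nM final met compounds first, then biotinylated RON2 peptide at 25 nM; detection used donor plus acceptor beads, 10 µg/mL apiece, read by AlphaScreen after 30 min at room temperature.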
* hit, by the source's call; i = inactive; ? = inconclusive; . = not tested or not shown; [ ] = another dose, or the depositor's remark. Compounds with a hit are over-represented: about 8.7% of the library has one in this group of screens. Unless noted, calls follow the shape of the dose curve; as a rule, active = well fitted curve in the direction sought with a large enough effect; inconclusive = small, poorly fitted or top-dose-only effect, or another doubt; inactive = no such curve, though single readings can be large; an effect the other way counts as inactive or inconclusive. Unless noted, % is scaled to controls: 0 for no effect and ±100 for the full control effect; potency is read from the fitted curve at half-maximal effect.

SMILES	Pf growth 48h	Vaccinia mCherry	VACV Venus inh	Pf growth 96h	AMA1 RON2 block
COc1ccc(NC(=O)CCCn2c(=O)c3sccc3n(Cc3ccc(C)cc3)c2=O)cc1	-11%	i	-16%	3%	-1%
COc1ccccc1-c1ccnc(-n2ncc(C(=O)N[C@H]3CCCCNC3=O)c2C2CC2)n1	.	-12%	-22%	.	.
COc1ccc(-c2cc(C(=O)N3CCN(c4ccccc4O)CC3)c3ccccc3n2)cc1OC	2.1µM*	?	?	2.6µM*	-2%
COc1ccc(OCc2nnc(SCC(=O)N3CCCc4ccccc43)n2-c2ccc(C)cc2)cc1	12µM*	.	.	.	15%
COc1ccc(C)cc1NC(=O)C1CCN(S(=O)(=O)c2cc(Br)cc3c2N(C(C)=O)CC3)CC1	.	-6%	-7%	.	.
CC1C(=O)C(C)C(c2ccc3c(c2)OCO3)NC1c1ccc2c(c1)OCO2 (stereo not drawn)	10µM*	-12%	-11%	23%	-9%
COc1ccc(OC)c(NC(=O)c2cc(-c3cc(C)c(C)cc3O)n[nH]2)c1	2.6µM*	-13%	?	1.9µM*	26%
CCOC(=O)c1c(S(=O)(=O)NCC(=O)Nc2ccc(F)cc2C)c(C)n(C)c1C	.	-26%	-22%	.	.
CCOc1ccc(CCNC(=O)CCc2nnc3ccc(N4CCOCC4)nn23)cc1OCC	-2%	-3%	-8%	13µM*	0%
Cc1cccc(N/C=C(\[N+](=O)[O-])S(=O)(=O)c2ccccc2)c1C	12µM*	i	-8%	24%	4%
CC1=C(CO)C(=O)OC([C@@H](C)C2CC[C@H]3C4C[C@H]5O[C@]56[C@@H](O)C=CC(=O)[C@]6(C)C4CC[C@]23C)C1 (stereo partly drawn)	8.3µM*	10µM*	?	10%	-8%
COc1cc(/C=C/C(C)=NNc2ccccc2)ccc1O	.	3.5µM*	-21%	.	0%
CCOC(=O)c1cc(CC)sc1NC(=O)c1cc(OCC)c(OCC)c(OCC)c1	8.3µM*	.	.	5.9µM*	-6%
CCOc1cccc(OCCCCn2ccnc2)c1	12µM*	.	-3%	-9%	-11%
CCOc1ccccc1N(CC(=O)NCCSc1ccccn1)S(=O)(=O)c1ccccc1	15µM*	-6%	-8%	?	4%
CCc1cc2c(cc3c(=O)n(CC(=O)NC4CCCCC4)nc(CC)n32)s1	.	-11%	-11%	.	.
CC(=O)Nc1ccc(NC(=O)CSc2nc3ccccc3c(=O)n2CCCN2CCOCC2)cc1	.	-19%	-21%	.	-11%
CCOC(=O)C1CCN(c2cc(=O)n(C3CCCCC3)c(=O)[nH]2)CC1	2.9µM*	-15%[1.46 µM]	-15%	53%	2%
Cc1ccc2c(c1)N(C(=O)CCC(=O)N1CCN(c3ccccn3)CC1)CC(C)O2 (stereo not drawn)	-30%	i	-15%	?	-3%
CCc1nc2ccc(C(=O)N3CCN(c4ccc(Cl)cc4)CC3)cc2nc1CC	-10%	-3%	-6%	5.2µM*	-3%
COc1ccc(C2C(C(=O)Nc3cccnc3)=C(C)Nc3nc(-c4cccs4)nn32)cc1 (stereo not drawn)	12µM*	.	.	?	10%
CCOC(=O)N(C(=O)c1ccccc1)c1ccccc1	.	-15%	-9%	.	.
O=C(CCn1nc(-c2ccc(Cl)cc2)c2ccccc2c1=O)Nc1ccc(OC(F)(F)F)cc1	.	-7%	-6%	.	.
O=[N+]([O-])c1ccc(NC(=S)NCCc2ccccc2)cc1	?	-24%	?	-1%	5%
COc1cccc(CC(=O)NC2CCCN(Cc3ccc(Cl)cc3)C2)c1 (stereo not drawn)	-15%	-11%	-15%	-24%	-1%
SMILES	Pf growth 48h	Vaccinia mCherry	VACV Venus inh	Pf growth 96h	AMA1 RON2 block
CC1CC2(C)Oc3ccccc3CC2C(C)C1CNCCCN(C)C (stereo not drawn)	?	?	14µM*	?	-11%
COC(=O)c1ccccc1NC(=O)CSc1nc(Nc2ccccc2)nc(N2CCOCC2)n1	9.3µM*	.	.	-10%	-10%
COc1ccc(CN2CCC(N3CCC(C(=O)N4CCOCC4)CC3)CC2)c(F)c1	11%	0%	-1%	10µM*	-2%
Cc1ccc2oc(C(=O)NCC(c3ccco3)N3CCCC3)c(C)c2c1 (stereo not drawn)	-14%	.	.	?	0%
NC(=O)CSc1nnnn1-c1cccc(O)c1	.	-21%	-11%	.	.
OC(c1ccc2c(c1)CN(Cc1ccc3nsnc3c1)CCO2)C1CCCCC1 (stereo not drawn)	.	-10%	-2%	.	.
Cc1cc(C)cc(NC(=O)CSc2nnc(-c3ccc(S(=O)(=O)N4CCCC4)cc3)o2)c1	?	-9%	-2%	5.2µM*	47%
CC1=C(C(=O)OC(C)C)C(C)NC(=O)N1 (stereo not drawn)	0%	.	.	9.3µM*	5%
CCCCNC(=O)Cn1c(SCc2cccc(F)c2)nc2ccncc21	.	12%	-15%	.	.
CN(Cc1ccccc1)c1cc2c(c3c1ccn3C)C1CCC2C1 (stereo not drawn)	.	i	-2%	.	16µM*
Cc1ccc(-c2nnn(CC(=O)N(Cc3cccs3)C(C(=O)NC(C)(C)C)c3ccc(C)o3)n2)o1 (stereo not drawn)	-7%	.	.	.	6%
Cc1ccc(S(=O)(=O)CC(=O)N(CCCN2CCOCC2)c2nc3c(F)cccc3s2)cc1	19%	i	-5%	32%	-13%
COc1cc(-c2cc(C(=O)Nc3ccc(N4CCOCC4)cc3)c3ccccc3n2)cc(OC)c1OC	10µM*	.	.	5.9µM*	-18%
COc1cc(/C=C/c2cccc[n+]2C)ccc1OCC(=O)Nc1ccccc1	1µM*	i	0%	0%	-9%
Cc1ccc(S(=O)(=O)C(CNC(=O)COc2ccc(Cl)cc2)c2ccco2)cc1 (stereo not drawn)	.	-1%	-21%	.	.
COc1ccc(S(=O)(=O)N(CC(=O)Nc2cc(C)cc(C)c2)c2ccc(Cl)cc2)cc1	.	-18%	-11%	.	.
COc1ccc(-c2csc(NC(=S)NC(=O)c3ccc(S(=O)(=O)N(C)C)cc3)n2)cc1OC	13µM*	.	.	?	106%
O=C(Nc1ccc(N2CCOCC2)cc1)c1cc(-c2ccncc2)nc2ccccc12	?	.	.	?	0%
O=C(NCc1ccco1)c1cc(-c2cccs2)nc2ccccc12	?	-12%	-2%	19µM*	-1%
CCOC(=O)c1c(CSc2ccsc2)n(C)c2cc(Br)c(O)c(CN(C)C)c12	?	.	.	?	-1%
COc1ccc(N(CC(=O)N2CCN(c3cc(C)ccc3C)CC2)S(=O)(=O)c2c(C)noc2C)cc1	9.3µM*	-9%	-1%	13µM*	9%
Cc1cccc(NC(=O)CSc2nc(-c3cccs3)cc(C(F)(F)F)c2C#N)c1C	.	-2%	2%	.	.
O=c1c(=O)n(-c2ccccc2)ccn1Cc1cccc(C(F)(F)F)c1	.	-12%	-6%	.	.
Cc1cc(C)n(-c2ccc(C(=O)NCC3Cc4cc(-c5cnccn5)ccc4O3)cc2)n1 (stereo not drawn)	.	-8%	-7%	.	.
COc1cc2c(cc1NC(=O)C(Cl)Cl)-c1ccc(NC(=O)C(Cl)Cl)cc1C2	.	13µM*	10µM*	.	-4%
